This passage reports cross-linked residues results from article PMC12350791.

Targets include USP39 (UniProt Q53GS9); SMC4 (UniProt Q9NTJ3); TMED4 (UniProt Q7Z7H5); TMED9 (UniProt Q9BVK6); TMED2 (UniProt Q15363); TMED7 (UniProt Q9Y3B3); SF3A1 (UniProt Q15459); SF1 (UniProt Q15637); VPS35 (UniProt Q96QK1); SF3B2 (UniProt Q13435); YWHAZ (UniProt P63104); THOC3 (UniProt Q96J01); THOC7 (UniProt Q6I9Y2); YWHAB (UniProt P31946); VIRMA (UniProt Q69YN4); UBE2I (UniProt P63279); SNRPD1 (UniProt P62314); YWHAH (UniProt Q04917); STAT5B (UniProt P51692); STK24 (UniProt Q9Y6E0); UXT (UniProt Q9UBK9); TSNAX (UniProt Q99598); THRAP3 (UniProt Q9Y2W1); SF3B3 (UniProt Q15393); ZC3H4 (UniProt Q9UPT8); SPG11 (UniProt Q96JI7); SYMPK (UniProt Q92797); THOC1 (UniProt Q96FV9); TXLNG (UniProt Q9NUQ3); UQCRC2 (UniProt P22695); SNU13 (UniProt P55769); YWHAG (UniProt P61981); SPC25 (UniProt Q9HBM1); SNRPD3 (UniProt P62318).

Holding throughout (assay): cross-linking mass spectrometry
Details in all cases: DSBSO, in cells or nuclear extract, not told apart

Chain of TMED10, P49755 (P49755 whole entry): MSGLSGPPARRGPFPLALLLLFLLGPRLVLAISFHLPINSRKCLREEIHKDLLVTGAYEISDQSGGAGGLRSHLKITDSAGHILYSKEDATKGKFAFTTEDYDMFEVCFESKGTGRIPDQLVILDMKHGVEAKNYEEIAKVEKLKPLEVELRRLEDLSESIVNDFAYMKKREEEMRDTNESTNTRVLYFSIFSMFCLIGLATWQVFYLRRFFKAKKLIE
Chain of YWHAZ (P63104 whole entry): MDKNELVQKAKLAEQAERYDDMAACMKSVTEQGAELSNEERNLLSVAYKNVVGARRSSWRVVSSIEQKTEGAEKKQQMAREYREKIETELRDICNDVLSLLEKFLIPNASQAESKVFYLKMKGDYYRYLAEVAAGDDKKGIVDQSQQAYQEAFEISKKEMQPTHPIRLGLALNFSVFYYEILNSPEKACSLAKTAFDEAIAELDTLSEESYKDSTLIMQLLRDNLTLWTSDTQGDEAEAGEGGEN
Chain of TMED4 (Q7Z7H5 whole entry): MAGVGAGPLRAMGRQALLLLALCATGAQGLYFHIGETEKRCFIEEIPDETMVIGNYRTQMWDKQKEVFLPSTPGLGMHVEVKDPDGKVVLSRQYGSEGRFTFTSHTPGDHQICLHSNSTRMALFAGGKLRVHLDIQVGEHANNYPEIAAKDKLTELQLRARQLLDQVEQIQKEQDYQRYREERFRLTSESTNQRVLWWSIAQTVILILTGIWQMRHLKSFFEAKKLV
Chain of SF3A3, Q12874 (Q12874 whole entry): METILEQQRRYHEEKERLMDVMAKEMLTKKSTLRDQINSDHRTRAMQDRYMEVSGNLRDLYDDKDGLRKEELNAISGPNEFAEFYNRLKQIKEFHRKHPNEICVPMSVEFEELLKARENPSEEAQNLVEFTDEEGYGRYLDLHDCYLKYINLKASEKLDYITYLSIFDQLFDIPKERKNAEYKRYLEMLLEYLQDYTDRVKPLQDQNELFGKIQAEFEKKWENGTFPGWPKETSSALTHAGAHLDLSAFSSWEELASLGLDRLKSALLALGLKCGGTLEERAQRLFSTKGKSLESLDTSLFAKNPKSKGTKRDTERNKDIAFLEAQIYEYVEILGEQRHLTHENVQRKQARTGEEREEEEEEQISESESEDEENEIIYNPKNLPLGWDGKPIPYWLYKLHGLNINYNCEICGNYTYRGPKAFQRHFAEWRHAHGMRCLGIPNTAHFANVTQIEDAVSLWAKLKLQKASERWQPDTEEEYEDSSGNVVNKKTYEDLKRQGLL
Chain of SF3A1 (Q15459 whole entry): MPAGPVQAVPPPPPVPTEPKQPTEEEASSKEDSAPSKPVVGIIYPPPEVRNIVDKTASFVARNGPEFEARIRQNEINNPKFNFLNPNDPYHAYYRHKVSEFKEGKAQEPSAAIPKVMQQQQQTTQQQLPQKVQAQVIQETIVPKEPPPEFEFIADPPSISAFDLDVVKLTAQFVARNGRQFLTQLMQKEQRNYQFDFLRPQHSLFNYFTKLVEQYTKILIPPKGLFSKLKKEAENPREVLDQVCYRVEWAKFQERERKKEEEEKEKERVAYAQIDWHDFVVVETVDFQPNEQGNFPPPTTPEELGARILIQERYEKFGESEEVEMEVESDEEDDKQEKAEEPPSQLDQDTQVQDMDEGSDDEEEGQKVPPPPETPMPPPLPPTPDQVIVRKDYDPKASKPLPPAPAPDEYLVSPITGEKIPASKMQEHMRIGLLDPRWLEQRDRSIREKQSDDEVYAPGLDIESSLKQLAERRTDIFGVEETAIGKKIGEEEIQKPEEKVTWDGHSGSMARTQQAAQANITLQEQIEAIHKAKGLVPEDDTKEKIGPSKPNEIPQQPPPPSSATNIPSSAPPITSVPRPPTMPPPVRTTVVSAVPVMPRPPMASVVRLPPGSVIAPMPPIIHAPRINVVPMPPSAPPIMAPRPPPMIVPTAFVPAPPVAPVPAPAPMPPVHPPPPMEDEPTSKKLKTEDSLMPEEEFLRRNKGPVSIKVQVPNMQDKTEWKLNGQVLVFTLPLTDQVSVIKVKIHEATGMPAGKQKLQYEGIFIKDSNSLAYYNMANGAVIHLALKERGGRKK
Chain of SF3B2, Q13435 (Q13435 whole entry): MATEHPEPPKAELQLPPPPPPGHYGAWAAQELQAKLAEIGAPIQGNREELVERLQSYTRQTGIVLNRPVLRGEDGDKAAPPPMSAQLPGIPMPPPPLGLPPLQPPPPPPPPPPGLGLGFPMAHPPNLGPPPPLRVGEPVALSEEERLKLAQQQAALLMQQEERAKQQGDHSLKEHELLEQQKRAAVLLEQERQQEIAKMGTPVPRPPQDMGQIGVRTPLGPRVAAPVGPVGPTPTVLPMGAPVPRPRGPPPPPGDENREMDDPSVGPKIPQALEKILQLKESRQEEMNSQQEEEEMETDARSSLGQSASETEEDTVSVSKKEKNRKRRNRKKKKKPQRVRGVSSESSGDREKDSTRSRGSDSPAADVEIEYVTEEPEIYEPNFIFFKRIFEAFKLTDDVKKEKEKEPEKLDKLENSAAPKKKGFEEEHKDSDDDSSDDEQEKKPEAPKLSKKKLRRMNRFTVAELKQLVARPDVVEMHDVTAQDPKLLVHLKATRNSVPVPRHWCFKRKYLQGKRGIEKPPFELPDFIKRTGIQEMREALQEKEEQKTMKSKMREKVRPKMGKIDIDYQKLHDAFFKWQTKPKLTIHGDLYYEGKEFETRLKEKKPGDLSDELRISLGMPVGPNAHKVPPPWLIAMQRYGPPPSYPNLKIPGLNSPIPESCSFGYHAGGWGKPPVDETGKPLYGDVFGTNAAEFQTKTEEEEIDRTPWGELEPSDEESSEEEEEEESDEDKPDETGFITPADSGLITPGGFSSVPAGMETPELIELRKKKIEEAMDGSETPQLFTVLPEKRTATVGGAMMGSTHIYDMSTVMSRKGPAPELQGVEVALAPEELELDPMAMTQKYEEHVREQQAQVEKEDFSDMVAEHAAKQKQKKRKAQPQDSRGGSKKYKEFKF
Chain of SF3B2 (Q13435 whole entry): as above
Chain of THOC5, Q13769 (Q13769 whole entry): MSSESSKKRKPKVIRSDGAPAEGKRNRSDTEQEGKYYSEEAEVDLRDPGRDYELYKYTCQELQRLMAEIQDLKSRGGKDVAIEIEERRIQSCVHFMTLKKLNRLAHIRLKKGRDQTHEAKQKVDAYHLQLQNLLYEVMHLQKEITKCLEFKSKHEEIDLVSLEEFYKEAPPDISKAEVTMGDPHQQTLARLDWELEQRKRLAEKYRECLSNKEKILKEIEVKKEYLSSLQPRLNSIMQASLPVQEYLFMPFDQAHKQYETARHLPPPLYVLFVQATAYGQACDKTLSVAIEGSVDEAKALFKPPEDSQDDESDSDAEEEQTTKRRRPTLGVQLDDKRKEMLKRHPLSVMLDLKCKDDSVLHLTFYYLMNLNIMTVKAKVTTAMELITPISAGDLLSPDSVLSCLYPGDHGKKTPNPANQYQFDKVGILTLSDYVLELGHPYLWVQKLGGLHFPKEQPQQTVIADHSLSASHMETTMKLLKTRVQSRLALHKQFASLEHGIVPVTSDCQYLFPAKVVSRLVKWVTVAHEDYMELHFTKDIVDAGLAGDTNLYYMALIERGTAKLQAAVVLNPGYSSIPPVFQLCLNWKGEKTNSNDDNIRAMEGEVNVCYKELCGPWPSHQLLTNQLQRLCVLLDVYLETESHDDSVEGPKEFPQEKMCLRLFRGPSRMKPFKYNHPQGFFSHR
Chain of TMED2, Q15363 (Q15363 whole entry): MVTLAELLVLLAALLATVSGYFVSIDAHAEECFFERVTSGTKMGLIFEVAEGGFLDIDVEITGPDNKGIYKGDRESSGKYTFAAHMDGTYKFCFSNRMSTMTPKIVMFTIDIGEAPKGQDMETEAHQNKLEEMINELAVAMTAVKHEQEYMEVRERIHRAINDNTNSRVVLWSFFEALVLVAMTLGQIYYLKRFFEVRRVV
Chain of TSNAX (Q99598 whole entry): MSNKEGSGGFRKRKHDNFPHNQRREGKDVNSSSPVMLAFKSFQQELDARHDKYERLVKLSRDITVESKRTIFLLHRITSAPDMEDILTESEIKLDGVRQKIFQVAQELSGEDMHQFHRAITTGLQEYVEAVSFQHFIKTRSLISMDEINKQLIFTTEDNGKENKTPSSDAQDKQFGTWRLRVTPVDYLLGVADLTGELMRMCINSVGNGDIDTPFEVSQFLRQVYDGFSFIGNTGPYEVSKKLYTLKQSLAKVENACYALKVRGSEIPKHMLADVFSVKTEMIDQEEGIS
Chain of STAT5A, P42229 (P42229 whole entry): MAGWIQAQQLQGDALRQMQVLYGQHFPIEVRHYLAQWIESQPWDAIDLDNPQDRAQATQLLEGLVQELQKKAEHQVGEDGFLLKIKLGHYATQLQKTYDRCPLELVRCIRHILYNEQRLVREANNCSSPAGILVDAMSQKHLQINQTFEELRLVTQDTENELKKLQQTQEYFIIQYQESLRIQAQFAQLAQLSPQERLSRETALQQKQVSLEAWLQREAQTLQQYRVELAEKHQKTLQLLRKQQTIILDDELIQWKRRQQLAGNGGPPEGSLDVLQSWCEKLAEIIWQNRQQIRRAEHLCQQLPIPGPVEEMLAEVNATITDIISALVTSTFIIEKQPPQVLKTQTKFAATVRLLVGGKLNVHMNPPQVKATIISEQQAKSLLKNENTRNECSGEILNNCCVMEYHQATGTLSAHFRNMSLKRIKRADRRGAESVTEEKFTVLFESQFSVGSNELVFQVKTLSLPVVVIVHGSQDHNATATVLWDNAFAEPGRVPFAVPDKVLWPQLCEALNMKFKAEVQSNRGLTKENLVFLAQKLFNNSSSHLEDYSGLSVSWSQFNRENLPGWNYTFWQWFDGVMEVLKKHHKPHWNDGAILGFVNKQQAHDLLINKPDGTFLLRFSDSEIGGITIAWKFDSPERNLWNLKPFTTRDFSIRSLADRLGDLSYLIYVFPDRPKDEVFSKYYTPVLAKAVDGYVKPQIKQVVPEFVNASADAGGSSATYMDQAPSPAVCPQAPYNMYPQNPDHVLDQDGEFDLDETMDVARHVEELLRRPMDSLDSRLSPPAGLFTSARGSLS
Chain of YWHAZ, P63104 (P63104 whole entry): as the sequence (P63104 whole entry) above

With EFTUD2, Q15029, the cross-linked residues entry in the test with USP39 is listed as “K646 - K308”. In the case of NCAPH, Q15003, the cross-linked residues entry with SMC4 is listed as “K725 - K99”. For the substance TMED2, Q15363, the cross-linked residues result was “K129 - K152” in the test with TMED4 and “K129 - K160” with TMED9. For the substance TMED10, P49755, the cross-linked residues result is recorded as “K145 - K129” with TMED2, “K145 - K152” in the test with TMED4 and “K169 - K91” with TMED7.

SF3A2, Q15428: the cross-linked residues entry with SF3A1 is “K190 - K264”. Turning to IREB2, P48200, the cross-linked residues result in the test with SF1 is on record as “K530 - K169”. As for VPS26A, O75436, the cross-linked residues result with VPS35 is given as “K30 - K44”. As to SF3B1, O75533, the cross-linked residues entry with SF3B2 is given as “K1292 - K486”. YWHAE, P62258: the cross-linked residues entry in the test with YWHAZ was “K12 - K68”. Turning to THOC5, Q13769, the figures for the cross-linked residues result with THOC3 and in the test with THOC7 were “K223 - K171” and “K223 - K159”, respectively. For YWHAQ, P27348, the cross-linked residues entry with YWHAB is listed as “K85 - K11”.

With ZC3H13, Q5T200, in the test with VIRMA, the cross-linked residues result is “K1535 - K576”. Turning to RANBP2, P49792, the cross-linked residues entry with UBE2I was “K2687 - K49”. With YWHAG, P61981, in the test with YWHAZ, the cross-linked residues entry was “K77 - K9”. SNRPB, P14678: the cross-linked residues result with SNRPD1 is “K54 - K44”. Regarding YWHAZ, P63104, the cross-linked residues entry in the test with YWHAH is “K9 - K91”.

Take STAT5A, P42229: in the test with STAT5B, the cross-linked residues result is “K86 - K86”. Consider PDCD10, Q9BUL8, for which the cross-linked residues entry with STK24 is “K70 - K347”. For the substance PDRG1, Q9NUG6, the cross-linked residues result in the test with UXT was “K36 - K48”. Regarding TSN, Q15631, the cross-linked residues result in the test with TSNAX is on record as “K219 - K269”. For the substance NDUFAF2, Q8N183, the cross-linked residues entry with THRAP3 is given as “K57 - K668”.

As to SF3B2, Q13435, the figures for the cross-linked residues entry with SF3A1 and in the test with SF3B3 were “K275 - K55” and “K486 - K965”, respectively. With WDR82, Q6UXN9, the cross-linked residues entry with ZC3H4 is reported as “K181 - K935”. Regarding RPS16, P62249, in the test with SPG11, the cross-linked residues entry is “K60 - K942”. As to CSTF2, P33240, the cross-linked residues entry in the test with SYMPK is recorded as “K189 - K490”. Consider THOC7, Q6I9Y2, for which the cross-linked residues entry in the test with THOC1 is reported as “K32 - S2”.

As for WTAP, Q15007, the cross-linked residues result in the test with VIRMA was “K268 - K399”.

Regarding TXLNA, P40222, in the test with TXLNG, the cross-linked residues entry was “K216 - K191”. SF3A3, Q12874: the values for the cross-linked residues entry with SF3B2 and in the test with SF3B3 were “K69 - K280” and “K496 - K974”, respectively. For COX5B, P10606, the cross-linked residues result with UQCRC2 is reported as “K57 - K23”. Take PRPF6, O94906: the cross-linked residues entry with SNU13 was “K775 - K113”. Take YWHAB, P31946: the cross-linked residues result in the test with YWHAG is “K87 - K10”. For the substance TBC1D9B, Q66K14, the cross-linked residues result with SPC25 was “K1066 - K90”. Regarding SNRPC, P09234, the cross-linked residues entry in the test with SNRPD3 is listed as “K52 - K78”.
